# Results as given in the supplement of paper PMC5919970.
# The full ranking holds about 2,000 compounds; the median of “fractional viability relative to vehicle” is about 0.92, and the lowest 2% start at about 0.11. The list comes from a sample in which the lowest values are over-represented; it also holds similar structures and randomly drawn compounds.
# System: TYKNU
# Assay: fractional viability relative to vehicle; TYKNU is a high-grade serous ovarian cancer line; higher = less growth inhibition
# Conditions: 72 h, genotype: OPA1 knockout (sgOPA1 #2)
# Method in brief: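 TYKNU control cells or lentiCRISPRv2 knockout derivatives were seeded at 500 cells per well into drug-stamped 384-well plates holding a ~2100-compound library at 2 or 10 μM, in duplicate. Cells were grown at 37 °C in 5% CO2 in RPMI 1640 with 10% FBS, and drug treatment lasted 72 h. Viability was read by Cell Titer Glo luminescence. Duplicate treatment wells were averaged and normalised to duplicate control wells from the same plate position.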
compound,measurement,setting,value
C=CC(=O)Nc1cccc(Oc2nc(Nc3ccc(N4CCN(C)CC4)cc3)ncc2Cl)c1,fractional viability,2uM,0.825
same,fractional viability,10uM,0.5
CCCCCCCCCCCCCCCCn1cc[n+](Cc2ccccc2)c1C,fractional viability,2uM,0.363
same,fractional viability,10uM,0.0434
"CC[C@H](CO)Nc1nc(NCc2ccccc2)c2ncn(C(C)C)c2n1 [Roscovitine (Seliciclib,CYC202)]",fractional viability,2uM,1.14
same,fractional viability,10uM,0.913
Nc1ccc(-c2ccc3ncc4ccc(=O)n(-c5cccc(C(F)(F)F)c5)c4c3c2)cn1 [Torin 2],fractional viability,2uM,0.36
same,fractional viability,10uM,0.363
Cc1nc2c(O)cccc2c(=O)[nH]1,fractional viability,2uM,0.925
same,fractional viability,10uM,0.903
"CCCS(=O)(=O)Nc1ccc(F)c(C(=O)c2c[nH]c3ncc(-c4ccc(Cl)cc4)cc23)c1F [Vemurafenib (PLX4032, RG7204)]",fractional viability,2uM,1.13
same,fractional viability,10uM,1
C[C@H]1COC2=C1C(=O)C(=O)c1c2ccc2c1CCCC2(C)C [Cryptotanshinone],fractional viability,2uM,0.361
same,fractional viability,10uM,0.0832
Cn1c(=O)c(F)c(Nc2ccc(I)cc2F)c2c(=O)n(C[C@@H](O)CO)cnc21,fractional viability,2uM,0.516
same,fractional viability,10uM,0.403
CN1CCN(C(=O)c2cc3cc(Cl)ccc3[nH]2)CC1,fractional viability,2uM,1.08
same,fractional viability,10uM,1.08
CCNC(=O)C#Cc1ccc2c(C(=Nc3ccc(CN(C)C)cc3)c3ccccc3)c(O)[nH]c2c1,fractional viability,2uM,0.276
same,fractional viability,10uM,0.0913
NC(=O)c1cnc2[nH]ccc2c1N[C@@H]1[C@@H]2CC3C[C@H]1C[C@@](O)(C3)C2,fractional viability,2uM,0.989
same,fractional viability,10uM,1
CC(C)C[C@H](NC(=O)[C@H](CCc1ccccc1)NC(=O)CN1CCOCC1)C(=O)N[C@@H](Cc1ccccc1)C(=O)N[C@@H](CC(C)C)C(=O)[C@@]1(C)CO1 [Carfilzomib (PR-171)],fractional viability,2uM,0.0962
same,fractional viability,10uM,0.146
COc1ccc(/C=C\c2cc(OC)c(OC)c(OC)c2)cc1O [Combretastatin A4],fractional viability,2uM,0.313
same,fractional viability,10uM,0.292
Nc1ncnc2c1C(=O)N(c1ccc([C@H]3CC[C@H](CC(=O)O)CC3)cc1)CCO2,fractional viability,2uM,0.723
same,fractional viability,10uM,0.773
COc1cc(-c2cc(-c3ccc(N4CCNCC4)cc3)cnc2C)cc(OC)c1OC,fractional viability,2uM,0.878
same,fractional viability,10uM,0.835
C[C@H](NC(=O)/C(C#N)=C/c1cccc(Br)n1)c1ccccc1,fractional viability,2uM,0.867
same,fractional viability,10uM,0.0926
CC(=O)Nc1ccccc1 [Acetanilide],fractional viability,2uM,0.946
same,fractional viability,10uM,0.905
Cc1cccc(-c2[nH]c(C(C)(C)C)nc2-c2ccc3c(c2)OCO3)n1,fractional viability,2uM,1.2
same,fractional viability,10uM,0.682
Cc1cc(/N=N/c2ccc(S(=O)(=O)Nc3ccccn3)cc2)c(N)cc1O,fractional viability,2uM,0.89
same,fractional viability,10uM,0.64
CC(=O)N1c2ccc(-c3ccc(C(=O)O)cc3)cc2[C@H](Nc2ccc(Cl)cc2)C[C@@H]1C,fractional viability,2uM,0.529
same,fractional viability,10uM,0.337
CNc1cc(-c2cccc(Cl)c2Cl)nc(N)n1,fractional viability,2uM,0.476
same,fractional viability,10uM,0.368
COc1cc2ncnc(Sc3nnc(C)s3)c2cc1OC,fractional viability,2uM,0.789
same,fractional viability,10uM,0.16
Cc1ccc(CNc2ncnc3ccc(-c4ccc(CO)o4)cc23)o1,fractional viability,2uM,0.989
same,fractional viability,10uM,1.02
C[C@H](Nc1ncnc2[nH]cnc12)c1cc2ccc(F)cc2nc1-c1ccccn1,fractional viability,2uM,0.879
same,fractional viability,10uM,0.836
C=C1C(=O)O[C@H]2[C@H]1CC/C(C)=C/CC[C@@]1(C)O[C@@H]21 [(-)-Parthenolide],fractional viability,2uM,0.557
same,fractional viability,10uM,0.0743
CC(C)(C)C(=O)Nc1ccc2c(c1)C(=O)C(=O)c1ccccc1-2,fractional viability,2uM,0.181
same,fractional viability,10uM,0.0604
CNC(=O)c1ccccc1Nc1nc(Nc2ccc(N3CCOCC3)cc2OC)ncc1Cl,fractional viability,2uM,0.987
same,fractional viability,10uM,0.532
CC[C@H]1OC(=O)[C@H](C)[C@@H](O[C@H]2C[C@@](C)(OC)[C@@H](O)[C@H](C)O2)[C@H](C)[C@@H](O[C@@H]2O[C@H](C)C[C@H](N(C)C)[C@H]2O)[C@](C)(O)C[C@@H](C)C(=O)[C@H](C)[C@H]2OC(=O)O[C@@]21C [Erythromycin Cyclocarbonate],fractional viability,2uM,0.834
same,fractional viability,10uM,0.883
C=CC(=O)Nc1cccc(Nc2nc(Nc3ccc(N4CCN(C(C)=O)CC4)cc3OC)ncc2C(F)(F)F)c1,fractional viability,2uM,0.781
same,fractional viability,10uM,0.431
O=C(O)C1=C[C@@H](O)[C@@H](O)[C@H](O)C1 [Shikimic Acid],fractional viability,2uM,1.04
same,fractional viability,10uM,0.875
CN(C)Cc1cccc(N=C(c2ccccc2)c2c(O)[nH]c3cc(C(=O)N(C)C)ccc23)c1,fractional viability,2uM,1.13
same,fractional viability,10uM,0.78
N#Cc1ccc(-c2c(-c3ncn[nH]3)sc(N3CCOCC3)c2C#N)c(F)c1,fractional viability,2uM,0.737
same,fractional viability,10uM,0.572
CC1(C)S[C@@H]2[C@H](NC(=O)[C@H](NC(=O)N3CCN(S(C)(=O)=O)C3=O)c3ccccc3)C(=O)N2[C@H]1C(=O)O [Mezlocillin Sodium],fractional viability,2uM,0.892
same,fractional viability,10uM,0.979
C=CCNC1=C2C[C@@H](C)C[C@H](OC)[C@H](O)[C@@H](C)/C=C(\C)[C@H](OC(N)=O)[C@@H](OC)/C=C\C=C(/C)C(=O)NC(=CC1=O)C2=O [17-AAG (Tanespimycin)],fractional viability,2uM,0.652
same,fractional viability,10uM,0.468
COc1cc2ncnc(Oc3ccc(CC(=O)Nc4cnn(C(C)C)c4)cc3)c2cc1OC,fractional viability,2uM,0.949
same,fractional viability,10uM,0.942
O=C(Cc1cccc(OC(F)(F)F)c1)Nc1ccc(CCCCc2nnc(NC(=O)Cc3ccccn3)s2)nn1,fractional viability,2uM,0.25
same,fractional viability,10uM,0.2
Clc1ccc(NN=C(c2ccccc2)c2ccccn2)nc1,fractional viability,2uM,0.229
same,fractional viability,10uM,0.0582
Cc1ccc(-c2c(-c3nn(C)c4ncnc(N5CC[C@H](N6CCCCC6)C5)c34)cnn2C)cc1,fractional viability,2uM,0.983
same,fractional viability,10uM,1.09
CC(=O)[C@@]1(O)CC[C@H]2[C@@H]3CCC4=CC(=O)CCC4=C3[C@@H](c3ccc(N(C)C)cc3)C[C@@]21C [Ulipristal],fractional viability,2uM,0.841
same,fractional viability,10uM,1.07
CC(C)C[C@H](NC(=O)CNC(=O)c1cc(Cl)ccc1Cl)B1OC(=O)C(CC(=O)O)(CC(=O)O)O1,fractional viability,2uM,0.335
same,fractional viability,10uM,0.299
N#C/C(=C1/SC[C@@H](c2ccc(Cl)cc2Cl)S1)n1ccnc1 [Luliconazole],fractional viability,2uM,0.989
same,fractional viability,10uM,0.818
Cc1c[nH]c(/C=C2\C(=O)Nc3ccccc32)c1CCC(=O)O,fractional viability,2uM,0.793
same,fractional viability,10uM,0.846
O=C(c1ccc(Nc2nccc(-c3cc4ccccc4s3)n2)cc1)N1CCC(N2CCCC2)CC1 [IKK-16 (IKK Inhibitor VII)],fractional viability,2uM,0.74
same,fractional viability,10uM,0.0971
CCCCC(F)(F)[C@@]1(O)CC[C@H]2[C@@H](CC(=O)[C@@H]2CCCCCCC(=O)O)O1 [Lubiprostone],fractional viability,2uM,0.935
same,fractional viability,10uM,1.03
COc1nc(OCc2cccc(-c3ccccc3)c2C)ccc1CNCCNC(C)=O [PD-1/PD-L1 inhibitor 2],fractional viability,2uM,0.912
same,fractional viability,10uM,0.487
Oc1nc(-c2ccc(C(F)(F)F)cc2)nc2c1CSCC2,fractional viability,2uM,1.13
same,fractional viability,10uM,0.683
